Results: PubChem BioAssay AID624260 (Broad Institute, 2012)
Among all 44,000 compounds or so, about 30 (0.07%) were called active. Another 1% or so got no clear call; they are omitted. No stated cut-off is given here; in the data, active means inhibition above about 54% (passing the limit was not always enough); inconclusive means no clear call, values can overlap the other calls. What follows is part of a selection rich in actives, with near analogues and random picks from the rest.

target: Histone-lysine N-methyltransferase NSD2 (Homo sapiens) (UniProt O96028); assay: inhibitors of human NSD2, primary screen, biochemical, plate reader, single point (AID 624260); details: NSD2-SET H3K36me1 DELFIA fluorescence, at 12.5 µM, stronger effect = higher value;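 further: inhibitors reduce the monomethyl H3K36 fluorescence signal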
Sequence (O96028 whole entry, looked up): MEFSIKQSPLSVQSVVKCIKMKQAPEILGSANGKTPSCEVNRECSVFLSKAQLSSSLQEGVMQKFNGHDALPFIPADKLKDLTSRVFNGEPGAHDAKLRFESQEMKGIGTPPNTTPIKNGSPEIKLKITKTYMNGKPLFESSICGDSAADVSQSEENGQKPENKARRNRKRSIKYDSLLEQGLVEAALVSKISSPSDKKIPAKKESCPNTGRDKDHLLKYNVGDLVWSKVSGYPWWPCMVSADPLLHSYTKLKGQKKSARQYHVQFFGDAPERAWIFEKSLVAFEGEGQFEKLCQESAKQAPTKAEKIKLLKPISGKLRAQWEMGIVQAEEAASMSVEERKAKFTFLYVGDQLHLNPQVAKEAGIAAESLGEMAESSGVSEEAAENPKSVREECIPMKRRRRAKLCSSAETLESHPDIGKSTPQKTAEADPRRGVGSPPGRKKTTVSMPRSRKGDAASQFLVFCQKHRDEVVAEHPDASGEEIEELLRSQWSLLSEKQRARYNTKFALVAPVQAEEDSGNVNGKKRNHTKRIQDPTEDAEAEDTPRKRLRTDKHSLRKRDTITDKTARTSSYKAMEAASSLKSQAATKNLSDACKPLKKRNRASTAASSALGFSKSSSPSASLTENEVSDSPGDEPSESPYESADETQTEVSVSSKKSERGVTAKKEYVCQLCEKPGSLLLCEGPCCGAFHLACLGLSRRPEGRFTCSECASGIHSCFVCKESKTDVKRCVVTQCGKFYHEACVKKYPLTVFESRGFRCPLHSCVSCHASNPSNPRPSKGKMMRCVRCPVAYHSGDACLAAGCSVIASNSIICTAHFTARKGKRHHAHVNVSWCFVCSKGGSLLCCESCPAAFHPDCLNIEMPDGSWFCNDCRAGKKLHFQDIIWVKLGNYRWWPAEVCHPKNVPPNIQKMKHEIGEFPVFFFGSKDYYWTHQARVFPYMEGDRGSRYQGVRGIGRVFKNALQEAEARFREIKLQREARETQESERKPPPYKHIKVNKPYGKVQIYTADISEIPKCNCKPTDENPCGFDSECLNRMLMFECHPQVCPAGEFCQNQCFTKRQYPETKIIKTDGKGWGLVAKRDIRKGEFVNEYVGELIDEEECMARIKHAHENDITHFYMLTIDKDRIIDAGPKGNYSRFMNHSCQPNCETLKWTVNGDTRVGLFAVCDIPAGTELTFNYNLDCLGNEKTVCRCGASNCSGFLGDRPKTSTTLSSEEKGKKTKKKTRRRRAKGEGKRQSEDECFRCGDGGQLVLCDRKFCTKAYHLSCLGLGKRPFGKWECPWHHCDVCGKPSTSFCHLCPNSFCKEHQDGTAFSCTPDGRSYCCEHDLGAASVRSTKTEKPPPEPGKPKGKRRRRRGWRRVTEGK

inhibition, inactive:
C/C=C/c1cnc2c(c1)C(=O)N([C@@H](C)CO)C[C@@H](C)[C@H](CN(C)Cc1cncnc1)O2 2.06%
C[C@H](CO)N1C[C@H](C)[C@@H](CN(C)S(=O)(=O)c2ccccc2)Oc2ncc(-c3ccncc3)cc2C1=O 4.23%
C[C@H](CO)N1C[C@H](C)[C@@H](CN(C)S(=O)(=O)c2ccc(F)cc2)Oc2ccc(NC(=O)CCCCCC(=O)Nc3ccccc3N)cc2CC1=O -1.08%
O=C(Nc1ccc2c(c1)[C@H]1C[C@@H](CC(=O)N3CCc4ccccc4C3)O[C@H](CO)[C@H]1O2)Nc1ccccc1F 2.01%
C[C@@H]1CN([C@@H](C)CO)C(=O)c2cc(C#Cc3ccncc3)cnc2O[C@@H]1CN(C)C(=O)CN(C)C 3.43%
COCC(=O)N(C)C[C@H]1Oc2ncc(-c3ccc(C)cc3)cc2C(=O)N([C@@H](C)CO)C[C@@H]1C 25.2%
C[C@@H]1CN([C@@H](C)CO)C(=O)Cc2cc(NC(=O)Nc3ccc4c(c3)OCO4)ccc2O[C@H]1CN(C)S(=O)(=O)c1ccc(F)cc1 5.36%
COCC#Cc1ccc2c(c1)O[C@@H](CN(C)S(C)(=O)=O)[C@H](C)CN([C@H](C)CO)S2(=O)=O -5.23%
COCC(=O)Nc1ccc2c(c1)[C@H]1C[C@H](CC(=O)NCc3ccccn3)O[C@H](CO)[C@H]1O2 2.78%
COc1ccc(NC(=O)Nc2ccc3c(c2)C(=O)N([C@H](C)CO)C[C@@H](C)[C@H](CN(C)C(=O)Cc2ccccc2)OCCCC[C@H](C)O3)cc1 -2.17%
CCCNC(=O)N(C)C[C@H]1Oc2ncc(C#CC(C)C)cc2C(=O)N([C@@H](C)CO)C[C@@H]1C -3.03%
COc1ccc(NC(=O)N(C)C[C@H]2Oc3ncc(C#C[C@@H](C)O)cc3C(=O)N([C@H](C)CO)C[C@H]2C)cc1 -13%
C/C=C/c1ccc2c(c1)O[C@H](CN(C)C(C)=O)[C@H](C)CN([C@H](C)CO)S2(=O)=O 8.37%
C/C=C/c1ccc2c(c1)O[C@@H](CN(C)C(=O)c1ccncc1)[C@@H](C)CN([C@H](C)CO)S2(=O)=O 0.685%
C[C@H](NC(=O)C[C@@H]1CC[C@H](NC(=O)CN2CCOCC2)[C@H](CO)O1)c1ccccc1 -3.53%
O=C(C[C@@H]1C[C@@H]2c3cc(NC(=O)c4ccc5c(c4)OCO5)ccc3O[C@@H]2[C@@H](CO)O1)NCC1CC1 0.538%
CCC(=O)N(C)C[C@@H]1Oc2cc(C#CCOC)ccc2S(=O)(=O)N([C@H](C)CO)C[C@H]1C -17.7%
CNC[C@H]1Oc2cc(-c3ccc(C(=O)N(C)C)cc3)ccc2S(=O)(=O)N([C@@H](C)CO)C[C@@H]1C 2.38%
CCC(=O)N(C)C[C@H]1Oc2cc(C#CCOC)ccc2S(=O)(=O)N([C@H](C)CO)C[C@H]1C -1.1%
Cc1noc(C)c1S(=O)(=O)Nc1ccc2c(c1)C(=O)N([C@H](C)CO)C[C@@H](C)[C@@H](CN(C)S(=O)(=O)c1ccc(Cl)cc1)O2 -1.25%
C[C@@H]1CN([C@H](C)CO)S(=O)(=O)c2ccc(C#C[C@@H](C)O)cc2O[C@H]1CN(C)C(=O)C1CCCCC1 -2.77%
C[C@@H]1CN([C@H](C)CO)S(=O)(=O)c2ccc(Br)cc2O[C@@H]1CN(C)Cc1cncnc1 1.53%
C[C@H]1CN([C@@H](C)CO)S(=O)(=O)c2ccc(Br)cc2O[C@H]1CN(C)C(=O)c1cnccn1 -5.84%
CC(C)NC(=O)N(C)C[C@H]1Oc2ncc(-c3ccc(C(=O)N(C)C)cc3)cc2C(=O)N([C@H](C)CO)C[C@H]1C 1.31%
CCC(=O)N(C)C[C@@H]1Oc2cc(-c3ccc(OC)cc3)ccc2S(=O)(=O)N([C@@H](C)CO)C[C@H]1C 1.75%
CCCNC(=O)C[C@H]1C[C@@H]2c3cc(NC(=O)COC)ccc3O[C@@H]2[C@@H](CO)O1 3.25%
CC(C)NC(=O)N(C)C[C@H]1Oc2ncc(C#CC3(O)CCCC3)cc2C(=O)N([C@H](C)CO)C[C@@H]1C -3.09%
CCC(=O)N(C)C[C@@H]1Oc2ncc(C#CCc3ccccc3)cc2C(=O)N([C@H](C)CO)C[C@H]1C -13.4%
CCC(=O)N(C)C[C@H]1Oc2cc(-c3ccc(C)cc3)ccc2S(=O)(=O)N([C@@H](C)CO)C[C@H]1C -0.743%
C[C@@H]1CCCCO[C@H](CN(C)C(=O)Cc2ccccc2)[C@H](C)CN([C@@H](C)CO)C(=O)c2cc(NS(=O)(=O)c3ccc(F)cc3)ccc2O1 6.79%
COCC#Cc1ccc2c(c1)O[C@H](CN(C)C(=O)CC1CC1)[C@@H](C)CN([C@@H](C)CO)S2(=O)=O 8.01%
C[C@@H]1CN([C@H](C)CO)C(=O)c2cc(C#CCN(C)C)cnc2O[C@@H]1CN(C)C(=O)Cc1cccnc1 -1.47%
O=C(C[C@@H]1C[C@@H]2c3cc(NS(=O)(=O)c4ccc(F)cc4)ccc3O[C@@H]2[C@@H](CO)O1)NCc1ccncc1 1.12%
C[C@H](CO)N1C[C@H](C)[C@H](CN(C)CC2CCCC2)Oc2ncc(Br)cc2C1=O 0.26%
C[C@@H]1CCCCO[C@H](CN(C)Cc2ccc(Cl)c(Cl)c2)[C@@H](C)CN([C@@H](C)CO)C(=O)c2cc(NC(=O)Nc3ccccc3)ccc2O1 -6.5%
Cc1ccccc1-c1ccc2c(c1)O[C@@H](CN(C)Cc1ccc(C(=O)O)cc1)[C@H](C)CN([C@H](C)CO)S2(=O)=O -1.98%
COc1cc(/C=N/NC(=O)c2ccc(C(=O)NO)cc2)ccc1O -2.52%
C[C@H](O)C#Cc1cnc2c(c1)C(=O)N([C@@H](C)CO)C[C@H](C)[C@@H](CN(C)C(=O)c1ccncc1)O2 0.0295%
Cc1ccc(S(=O)(=O)Nc2ccc3c(c2)C(=O)N([C@H](C)CO)C[C@@H](C)[C@@H](CN(C)C)OCCCC[C@@H](C)O3)cc1 -3.71%
C[C@H](CO)N1C[C@H](C)[C@@H](CN(C)S(=O)(=O)c2ccc(Cl)cc2)Oc2ccc(NS(C)(=O)=O)cc2CC1=O 1.76%
C[C@H](CO)N1C[C@H](C)[C@@H](CN(C)S(=O)(=O)c2cccc(F)c2)Oc2cc(C#CCN(C)C)ccc2S1(=O)=O 0.824%
COc1ccc(S(=O)(=O)Nc2ccc3c(c2)C(=O)N([C@@H](C)CO)C[C@H](C)[C@@H](CN(C)S(=O)(=O)c2ccc(C)cc2)OCCCC[C@@H](C)O3)cc1 -8.56%
CC(=O)N(C)C[C@H]1Oc2ncc(C#Cc3ccc(F)cc3)cc2C(=O)N([C@H](C)CO)C[C@@H]1C 3.93%
C[C@H]1CN([C@@H](C)CO)S(=O)(=O)c2ccc(-c3cccc(C#N)c3)cc2O[C@H]1CN(C)CC1CC1 18.1%
C[C@@H]1CN([C@H](C)CO)C(=O)c2cc(C#Cc3ccncc3)cnc2O[C@H]1CN(C)Cc1ccncc1 6.93%
Cc1ccc(-c2ccc3c(c2)O[C@H](CN(C)C(=O)Nc2ccc(C(F)(F)F)cc2)[C@@H](C)CN([C@H](C)CO)S3(=O)=O)cc1 -7.32%
CC(=O)N(C)C[C@H]1Oc2cc(C#CCN(C)C)ccc2S(=O)(=O)N([C@H](C)CO)C[C@H]1C -0.922%
COc1ccc(-c2cnc3c(c2)C(=O)N([C@@H](C)CO)C[C@@H](C)[C@H](CN(C)C)O3)cc1 9.08%
CC(C)CC#Cc1ccc2c(c1)O[C@H](CN(C)C(=O)CC1CC1)[C@@H](C)CN([C@@H](C)CO)S2(=O)=O -15.5%
COc1ccc(NC(=O)N(C)C[C@H]2OCc3ccccc3-c3ccccc3C(=O)N([C@H](C)CO)C[C@@H]2C)cc1 -1.37%
COc1ccc(CN(C)C[C@H]2OCCCC[C@H](C)Oc3ccc(NS(=O)(=O)c4ccc(C)cc4)cc3C(=O)N([C@@H](C)CO)C[C@H]2C)cc1 2.76%
C[C@H](CO)N1C[C@H](C)[C@@H](CN(C)Cc2ccccn2)Oc2ncc(-c3cccc(F)c3)cc2C1=O 2.22%
C[C@H](O)C#Cc1ccc2c(c1)O[C@H](CN(C)Cc1cccnc1)[C@H](C)CN([C@H](C)CO)S2(=O)=O 2.25%
C[C@@H]1CN([C@@H](C)CO)C(=O)c2cc(C3=CCCC3)cnc2O[C@@H]1CN(C)C(=O)Cc1ccncc1 -7.1%
CC(=O)N(C)C[C@@H]1Oc2cc(-c3cccnc3)ccc2S(=O)(=O)N([C@@H](C)CO)C[C@H]1C -5.41%
Cc1noc(C)c1NC(=O)Nc1ccc2c(c1)C(=O)N([C@@H](C)CO)C[C@H](C)[C@@H](CN(C)Cc1ccncc1)OCCCC[C@@H](C)O2 -3.95%
C[C@H]1CN([C@@H](C)CO)S(=O)(=O)c2ccc(-c3ccncc3)cc2O[C@@H]1CN(C)C(=O)CC1CC1 -0.24%
Cc1ccc(-c2cnc3c(c2)C(=O)N([C@H](C)CO)C[C@H](C)[C@@H](CN(C)S(C)(=O)=O)O3)cc1 4.66%
C[C@H](CO)N1C[C@H](C)[C@@H](CN(C)C(=O)Nc2ccccc2)Oc2ncc(C3=CCCC3)cc2C1=O -0.747%
